Assay results taken from PubChem BioAssay (Tox21).
Results filed as inconclusive are left out. A number with no mark means an inactive call. The source made the active and inactive calls. Calls follow the shape of the full dose curve.

assay: qHTS assay to identify small molecule agonists or antagonists of the thyroid stimulating hormone receptor (TSHR) signaling pathway - wild type cell line counter screen (AID 1259384); settings: HEK293 wild type, cAMP HTRF counter-screen; series mostly up to 92.4 µM; cAMP activity change: at the top concentration
Excerpt: U.S. Tox21 Program National Center for Advancing Translational Sciences [NCATS] NIH Chemical Genomics Center [NCGC] U.S. Environmental Protection Agency [EPA] National Institutes of Environmental Health Sciences [NIEHS] National Toxicology Program [NTP] U.S. Food and Drug Administration [FDA] Tox21 Assay Overview: TSHR is the receptor for thyrotropin (thyroid stimulating hormone or TSH), a member of the glycoprotein hormone family. TSH is released by the anterior pituitary gland and is the main regulator of thyroid gland growth and development. Upon binding circulating thyrotropin, a G-protein signal cascade activates adenylyl cyclase and […] cAMP concentration is increased. cAMP is a key second messenger involved extensively in cellular signal transduction pathways associated with the majority of G-protein coupled receptors (GPCRs). The activation of these GPCRs by neurotransmitters, lipids, nucleotides, peptides and hormones results in the activation or the inhibition of plasma membrane-bound adenylate cyclase through heterotrimeric G-proteins. A cell-based TSHR-Hek293 assay can be used to identify TSHR agonists. To eliminate the false positive compounds identified from screening a cell-based TSHR-Hek293 cell line, cAMP assay in a wild type Hek293 cells was used as a counter screening.
Tox21 Assay Protocol Summary: Hek293 cells (wild type) were dispensed at 800 cells/4 uL/well in 1536-well white plates using a Multidrop dispenser. After the assay plates were incubated at a 37 C/5% CO2 incubator for 18 hrs, 23 nL of compounds dissolved in DMSO, positive controls or DMSO only was transferred to the assay plate by a pin tool, followed by 1 ul medium containing Ro20-1724. After 30 min of incubation at room temperature, 2.5 ul/well of cAMP-d2 and 2.5 ul/well of anti-cAMP-cryptate were added respectively into the assay plates using a Flying Reagent Dispenser. The plates were incubated at room temperature for 1 hr. The fluorescence intensity in the plates was measured using an Envision plate reader. Each test compound was measured at 15 concentrations and in triplicates.
% is scaled to controls: 0 for no effect and ±100 for the full control effect.

Compared with `CC(=O)CC(=O)c1ccccc1`, `CC(=O)OC/C=C/c1ccccc1` is lower in “cAMP activity change” value: 10% for the first, -0.0961% for the second.

Compared with `COC(Cc1ccccc1)OC`, `Cc1cccc(Oc2ccccc2)c1` is lower in “cAMP activity change” value: 3.35% for the first, -2.45% for the second.

Compared with `O=C(O)c1cccc(N(Cc2cccnc2)c2ccc(OC(F)F)c(OC(F)F)c2)c1`, `CCOc1ccc2[nH]cc(C(=O)NCc3ccccc3)c(=O)c2n1` is higher in “cAMP activity change” value: -1.44% for the first, 2.37% for the second.

Compared with `SC1CCCC1`, `C1CCC2OC2C1` (stereo not given) is higher in “cAMP activity change” value: 0.123% for the first, 2.41% for the second.

Compared with `Cc1ncsc1CCO`, `Cc1ccc(C(N)=O)cc1N` is higher in “cAMP activity change” value: -12.1% for the first, -4.37% for the second.

Compared with `CC(C)(C)c1cc(O)c(C(C)(C)C)cc1O`, `CC(C)(C)C1CCCCC1O` (stereo not given) is higher in “cAMP activity change” value: -3.47% for the first, 0.495% for the second.

First: CCCCCCCCCCCCC(=O)O
Second: CCCCCCCCCC(=O)OCC
The “cAMP activity change” value of the first is higher: 6.95% for the first, -2.58% for the second.

Going from `CCCCCC(CO)CCC` (stereo not given) to `CCCC(C)C`, the “cAMP activity change” value falls from -4.81% to -5.28%.

First: O=c1[nH]cnc2ccccc12
Second: O=c1c2ccccc2nnn1CCl
The “cAMP activity change” value of the first is higher: 6.68% for the first, -2.94% for the second.

Compared with `OCC1CC2CC1C1CCC(CO)C21` (stereo not given), `CC(O)C1CCCCC1` (stereo not given) is lower in “cAMP activity change” value: -1.35% for the first, -1.62% for the second.

Going from `CC(=O)SCc1ccco1` to `CC(=O)c1ccc2c(c1)[C@H](NC(=O)c1ccc(F)cc1)[C@@H](O)C(C)(C)O2`, the “cAMP activity change” value rises from -4.94% to 5.32%.

First: CCCCCCCCCCCCCCC1CO1 (stereo not given)
Second: COC(=O)CSc1cc(N=c2sc(=O)n3n2CCCC3)c(F)cc1Cl
The “cAMP activity change” value of the first is lower: -0.0522% for the first, 5.57% for the second.

Going from `C=C(C)C(=O)OC(C)C` to `Cc1cc(C)c(S(=O)(=O)O)cc1N=Nc1cc(S(=O)(=O)O)c2ccccc2c1O`, the “cAMP activity change” value falls from 0.598% to 0.267%.

Compared with `Oc1ccc(Sc2ccc(O)cc2)cc1`, `N#Cc1cc2ccccc2c2ccccc12` is higher in “cAMP activity change” value: -3.58% for the first, -1.55% for the second.

With `CC1CCc2cc(F)cc3c(=O)c(C(=O)O)cn1c23` (stereo not given) the “cAMP activity change” value was 1.37% [at 42.5 µM, hits give high values].
In the case of `C=Cc1c(C)c2cc3[nH]c(cc4nc(cc5nc(cc1[nH]2)C(C)=C5CCC(=O)O)C(CCC(=O)O)=C4C)c(C)c3C=C`, the “cAMP activity change” value is reported as 8.27% [at 42.5 µM, hits give high values].
In the case of `O=C(C(=O)c1ccc(Br)cc1)c1ccc(Br)cc1`, the cAMP activity change is reported as 5.87% [at 18.9 µM, hits give high values].
In the case of `C=CC[N+]1([C@H]2C[C@H]3[C@@H]4CC[C@H]5C[C@H](OC(C)=O)[C@@H](N6CCCCC6)C[C@]5(C)[C@H]4CC[C@]3(C)[C@H]2OC(=O)CC)CCCCC1`, the “cAMP activity change” value is reported as 10.7% [at 42.5 µM, hits give high values].
For `CCCCc1cc2ccccc2c(OCCN(C)C)n1`, the “cAMP activity change” value was 1.9% [at 42.5 µM, hits give high values].
With `NC(N)=NN=C(/C=C/c1ccc([N+](=O)[O-])o1)/C=C/c1ccc([N+](=O)[O-])o1` the “cAMP activity change” value was 3.79% [at 42.5 µM, hits give high values].
With `CC(=O)Nc1ccc(/C=N/NC(N)=S)cc1` the “cAMP activity change” value was 2.8% [at 42.5 µM, hits give high values].
With `O=C(O)[C@@H]1[C@H]2C[C@H]3c4[nH]c5ccccc5c4CCN3C[C@@H]2CC[C@@H]1O` the “cAMP activity change” value was 4.41% [at 42.5 µM, hits give high values].
In the case of `CC(=O)N(CC(=O)N(C)C)c1ccccc1`, the “cAMP activity change” value is reported as -1.25% [at 42.5 µM, hits give high values].
In the case of `O=C(O)Cc1sc(-c2ccccc2)nc1-c1ccc(Cl)cc1`, the “cAMP activity change” value is reported as 6.3% [at 42.5 µM, hits give high values].
With `CN1CCC(OC(c2ccccc2)c2ccccc2)CC1` the “cAMP activity change” value was 4.33% [at 42.5 µM, hits give high values].

In the case of `Cn1sccc1=O`, the Potency is reported as “inactive”.
